Experimental data as given in PubChem BioAssay (EPA / NIEHS).
Calls of active or inactive are those of the source. Rule for the calls: active = hit-call score of the fitted dose curve at least 0.9, where 1 is the maximum; inactive = score below 0.9.

Assay: ATG_M_19_CIS: Attagene CIS-FACTORIAL HepG2 Assay for M19 Transcription Factor (Internal Marker) (AID 2282939)
Conditions: HepG2 Attagene CIS-FACTORIAL M19 internal marker reporter; actives raise or lower the signal
Description: ATG_CIS is a cell-based, multiplexed-readout assay that uses HepG2, a human liver cell line, with measurements taken at 24 hours after chemical dosing in a 24-well plate.ATG_M_19_CIS is one of 52 assay component(s) measured or calculated from the ATG_CIS assay. It is designed to make measurements of mRNA induction, a form of inducible reporter, as detected with fluorescence intensity signals by Reverse transcription polymerase chain reaction (RT-PCR) and Capillary electrophoresis technology.Data from the assay component ATG_M_19_CIS was analyzed into 1 assay endpoint. This assay endpoint, ATG_M_19_CIS, was analyzed with bidirectional fitting relative to DMSO as the negative control and baseline of activity. Using a type of inducible reporter, measures of mRNA for gain or loss-of-signal activity can be used to understand the background control at the transcription factor-level as they relate to the gene . Furthermore, this assay endpoint can be referred to as a secondary readout, because this assay has produced multiple assay endpoints where this one serves a background control function. To generalize the intended target to other relatable targets, this assay endpoint is annotated to the background measurement intended target family, where the subfamily is internal marker.
Human liver HepG2 cells are transiently transfected with multiple reporter transcription units (MRTUs) in 6-well plates using FuGene 6 reagent (Roche; 3 ml FuGene/1 mg DNA). The MRTU constructs are regulated by a cis-regulating element (promoter). […] A major difference between the CIS and TRANS system is that in CIS activities of endogenous TFs are measured, whereas the TRANS assay evaluates changes in activities of exogenous, chimeric NR-Gal4 proteins. […] At the end of 24 hour incubation, total RNA was isolated using TriZol reagent (Invitrogen). The isolated RNA is then reverse-transcribed using oligo(dT) primer and Mo-MLV reverse transcriptase (Invitrogen) with DNAse I (Ambion) treatment for 30 min. The one-tenth of the produced cDNA was amplified by PCR using Taq DNA polymerase (Invitrogen) and two reporter sequence-specific primers. The PCR products were fluorescently labeled by primer extension with 6-arboxyfluorescein (6-FAM) 5'-labeled reporter sequence-specific primer (2 min at 95 C, 20 s at 68 C and 10 min at 72 C) and these products were digested with 5U of HpaI (New England Biolabs) for 2h at 37 C. The fragments were purified using Qiaquick PCR columns (Qiagen), analyzed on an ABI 3130xL genetic analyzer (Applied Biosystems) with peak positions identified by using a set of X-rhodamine (ROX)-labeled MapMarker1000 molecular weight standards (BioVentures). The raw capillary electrophoresis data was processed using Attagraph software (Attagene).

outcome, inactive:
NC(=O)c1nc(-c2cccc(-c3cc(F)ccc3OCC(F)(F)C(F)(F)F)c2)n[nH]1
O=C=NCCCCCCN=C=O
CCCCCCCCCCCC[N+](C)(C)C
Cc1cc2c(cc1C(F)(F)F)N(C(=O)Nc1ccc(Oc3cccnc3C)nc1)CC2
O=C(OCCCCCCOC(=O)c1ccccc1)c1ccccc1
Clc1ccccc1C(c1ccccc1)(c1ccccc1)n1ccnc1
Cc1cccc2ccccc12
COCC(C)OCC(C)OCC(C)O (stereo not given)
CCCCCCCC[Si](OCC)(OCC)OCC
CCN(CC)C(=O)c1cc(S(=O)(=O)Cc2ccccc2)c(N2CCC(c3ccccc3)CC2)cc1N(CC)CCN(C)C
Cc1ccc2oc(CN(Cc3ccccc3)C(=O)Nc3c(F)cc(F)cc3F)c(-c3ccc(Cl)cc3)c2c1
CCCCOC(=O)c1ccc(O)cc1
O=C(O)c1ccccc1-n1cc(C(=O)O)c(=O)c2cc(Nc3c(F)cc(F)cc3Cl)c(Cl)cc21
CCCCCCCCOC(=O)c1cc(O)c(O)c(O)c1
CC(C)(O)c1ccc(CNC(=O)c2cccnc2Oc2ccc3nonc3c2)cc1
CCCCCCCCOc1ccc(C(=O)c2ccccc2)c(O)c1
Clc1cc(Cl)c2c(c1)N=C1CCCCCN1C2
Oc1ccccc1
O=C(O)c1ccccc1C(=O)OCc1ccccc1
C[C@]12CC[C@@H]3c4ccc(O)cc4CC[C@H]3[C@@H]1CCC2=O
COc1cccc([C@H](O)C2CCN(CCc3ccc(F)cc3)CC2)c1OC
CC(=O)N1CCN(c2ccc(OC[C@H]3CO[C@](Cn4ccnc4)(c4ccc(Cl)cc4Cl)O3)cc2)CC1
CC(O)CC(C)(C)O (stereo not given)
O=C(O)Cn1c(=O)n(Cc2ccc(Br)cc2F)c(=O)c2ccc(Cl)cc21
OC12N=C(c3ccccc3)SC1Cc1cc(Cl)ccc12 (stereo not given)
O=C1O[C@H]([C@@H](O)CO)C(O)=C1O
CN1C(=O)N(c2ccccc2Br)Cc2cnc(Nc3ccc4c(c3)OCC(CO)O4)nc21 (stereo not given)
CCCCCc1ccc(N)cc1
CCCOC(=O)c1cc(O)c(O)c(O)c1
CCCCCCCCN(C)CCCCCCCC
Cc1occc1C(=O)Nc1ccc(C(=O)N2CCC(F)(F)/C(=C\C(=O)N3CCC(N4CCCCC4)CC3)c3ccccc32)cc1
O=C(Nc1ccc(Cl)cc1)Nc1ccc(Cl)c(Cl)c1
Cc1ccc(C(C)C)cc1
c1ccc2ccccc2c1
O=c1ccc2ccccc2o1
COc1cc(C(=O)NC2CCN(C)CC2)ccc1Nc1ncc2c(n1)N(C1CCCC1)CC(F)(F)C(=O)N2C
CCN(Cc1cccc(S(=O)(=O)O)c1)c1ccc(C(=C2C=CC(=[N+](CC)Cc3cccc(S(=O)(=O)O)c3)C=C2)c2ccccc2S(=O)(=O)[O-])cc1
CO[C@H]1/C=C/O[C@@]2(C)Oc3c(C)c(O)c4c(O)c(c(/C=N/N5CCN(C)CC5)c(O)c4c3C2=O)NC(=O)/C(C)=C\C=C\[C@H](C)[C@H](O)[C@@H](C)[C@@H](O)[C@@H](C)[C@H](OC(C)=O)[C@@H]1C
O=CCCCC=O
CCCC(=O)OCCC(C)C
